In PubChem BioAssay (NCI):
The panel holds about 83,000 compounds, 20% with a hit somewhere; the sample as a whole holds those more often.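 Cell lines were cultured in 96-well plates, exposed to a single compound concentration, and assessed for percent growth 48 hours later.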 Values without a mark were called inactive. Active and inactive are the calls of the source. The calls were made as follows: active = growth percent below 10; inactive = the rest.

Experiments:
Test in all cases: NCI-60 one-dose screen, 48 h (100 = growth as untreated, 0 = no growth, -100 = all killed)
Conditions in all cases: 10 µM unless noted
BT-549 breast = system: BT-549 breast
MDA-MB-435 melanoma = system: MDA-MB-435 melanoma
SW-620 colon = system: SW-620 colon
MCF7 breast = system: MCF7 breast
HCT-116 colon = system: HCT-116 colon
HCC-2998 colon = system: HCC-2998 colon
KM12 colon = system: KM12 colon

Compound | growth (BT-549 breast) | growth (MDA-MB-435 melanoma) | growth (SW-620 colon) | growth (MCF7 breast) | growth (HCT-116 colon) | growth (HCC-2998 colon) | growth (KM12 colon)
CCNS(=O)(=O)c1ccc(C)cc1 | 114% | 111% | 107% | 94.9% | 113% | 106% | 108%
COc1cc(C2=NOC(c3cc(OC)c(OC)c(OC)c3)C2)ccc1OCCCCOc1cc2c(cc1OC)C(=O)N1CCC[C@H]1C=N2 (some centres undefined) | -96.8% (active) | -74.1% (active) | -31.7% (active) | -5.09% (active) | 2.63% (active) | -57.4% (active) | -24.3% (active)
Nc1nc2ccc([C@@H]3Nc4ccc5[nH]ncc5c4[C@H]4[C@H]5CCC(C5)[C@H]43)cc2s1 | 36.7% | -62.4% (active) | -3.94% (active) | -0.0226% (active) | 12.1% | 49.3% | 3.63% (active)
O=S(=O)(NCC[C@@H]1C[C@H]1c1ccc2ccccc2c1)c1ccc(C(F)(F)F)cc1 | 92.5% | 99.1% | 98.6% | 91.1% | 88% | 101% | 95.2%
CC(=O)c1nn(-c2ccccc2)/c(=N\N=C\c2coc3ccc(F)cc3c2=O)s1 | 105% | 103% | 98.7% | 90.3% | 96% | 111% | 101%
Cc1ccc(-c2cnc3sc4ccc(Cl)cc4n23)cc1 | 100% | 105% | 89.7% | 81.5% | 89% | 105% | 96.5%
CCCCCNCCCCCNc1cc(OC)cc2cccnc12 | 69.2% | 103% | 90.9% | 50.6% | 63.5% | 93.4% | 103%
Fc1[nH]nc2ccc([C@@H]3Nc4ccc5[nH]ncc5c4[C@H]4C5CCC(C5)[C@@H]34)cc12 (some centres undefined) | 53.2% | -42.5% (active) | 23.9% | 21.2% | 21% | 58.2% | 20.7%
CN(C)c1ccc(C(c2ccccc2)c2ccc(N(C)C)cc2)cc1 | 101% | 97% | 93.4% | 90.3% | 80.6% | 95.7% | 91.5%
O=C1OCC2=C1C(c1ccc(Cl)c(Cl)c1)c1cc3c(cc1N2CCO)CCC3 (centres undefined) | 44.8% | -38.6% (active) | 24.5% | 20.4% | 18.3% |  | 9.04% (active)
CCN(CC)C(Cl)=Nc1ccc(Cl)cc1 | 112% | 100% | 102% | 101% |  | 101% | 107%
CCCCc1n(Cc2ccc3ccccc3n2)cc[n+]1Cc1ccc2ccccc2n1 |  | 7.37% (active) | 22.1% | 7.29% (active) | 9.88% (active) | 18.5% | 5.78% (active)
N#Cc1c(N)n(C2OC(CO)C(O)C2O)c2ncnc(N)c12 (centres undefined) |  | -58.4% (active) | -33.3% (active) | -21.1% (active) | 4.76% (active) | -35.2% (active) | -3.95% (active)
Cc1ccc(N=CNN=C(N)N)cc1 | 108% | 112% | 108% | 99% | 103% | 108% | 107%
C#CC[C@@H]1C[C@]2(C)[C@H]3CC=C4[C@H]5[C@@H](C)[C@H](C)CC[C@]5(C(=O)NCCCCCCCCN)CC[C@@]4(C)[C@]3(C)CC[C@H]2C(C)(C)[C@H]1OC(C)=O | 93.7% | -62.4% (active) | -61.9% (active) | -80.4% (active) |  | 58.4% | 0.426% (active)
COc1cc(C)cc2oc3oc(=O)c(-c4csc(-c5cc6ccccc6oc5=O)n4)cc3c(=O)c12 | 107% | 105% | 105% | 101% |  | 106% | 107%
CN(C)c1ccc(Nc2c3ccccc3nc3ccccc23)cc1 |  | 19.4% | 13.6% | 5.1% (active) | 5.58% (active) | 0.72% (active) | 18%
C/C(=N\NC(=S)Nc1ccccc1)c1ccccn1 | 40.2% | 59.6% | 35% | 18.7% | 6.94% (active) | 48.1% | 29.7%
O=C(NC1CC1)c1ccc(-c2nc3ccc4[nH]ncc4c3c3c2CCCC3)cc1 | 29.5% | 11.5% | 18.7% | 38.6% | 17% | 51.1% | 24.4%
CC(CN1CCN(C)CC1)CN1c2ccccc2Sc2ccc(C(F)(F)F)cc21 (centres undefined) | 61.4% | 27.3% | 22.6% | 46.4% | 21.6% | -16.7% (active) | 31.2%
O=C1C=CC(=O)N1c1cccc(N2C(=O)C=CC2=O)c1 | 113% | 103% | 4.72% (active) | 65.9% | 24.7% | 130% | 122%
COc1cccc(NC(=O)c2c(-c3ccccc3)c(-c3ccccc3)n[nH]c2=O)c1 | 102% | 98% | 98.7% | 95.9% | 94.9% | 94.4% | 103%
CC(C)NC(=O)OCC#CCOC(=O)NC(C)C | 95.7% | 110% | 109% | 94.4% | 95.4% | 103% | 106%
C#CC[C@@H]1C[C@]2(C)[C@H]3CC[C@@H]4[C@H]5C(C(=C)C)CC[C@]5(C(=O)NCCCN5CCN(CCCN)CC5)CC[C@@]4(C)[C@]3(C)CC[C@H]2C(C)(C)[C@H]1OC(C)=O (some centres undefined) | 75.6% | -73.3% (active) | -79.4% (active) | -75.4% (active) | -95.3% (active) | -23.5% (active) | -74.6% (active)
Brc1cccc(-n2ncc3c(Nc4ccc(-c5nnc(-c6ccccc6)o5)cc4)ncnc32)c1 |  | 106% | 99.5% | 99.5% | 94.7% | 100% | 102%
C#CC[C@@H]1C[C@]2(C)[C@H]3CC[C@@H]4[C@H]5C(C(=C)C)CC[C@]5(C(=O)NCCN(CCN)CCN)CC[C@@]4(C)[C@]3(C)CC[C@H]2C(C)(C)[C@H]1OC(C)=O (some centres undefined) | 110% | 84.8% | 15.2% | -59.9% (active) | 2.57% (active) | 81.1% | 60%
